These results are taken from PubChem BioAssay (EPA / NIEHS).

The source made the active and inactive calls. The calls were made as follows: active = hit-call score of the fitted dose curve at least 0.9, where 1 is the maximum; inconclusive = response in the unintended direction; inactive = score below 0.9.

The test deals with Peroxisome proliferator-activated receptor gamma (Homo sapiens) (UniProt P37231). In words: OT_PPARg_PPARgSRC1_1440: Odyssey Thera (OT) 24-hour Protein-Complementation Assay for Peroxisome Proliferator-activated Receptor Gamma/ SRC-1 Co-activator (AID 2283388).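 Also: nuclear to cytoplasmic ratio of reconstituted Venus YFP fluorescence in fixed imaged cells.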 A digest of the protocol: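 Transient HEK293T, YFP fragments 1-158/159-239 (mutant IFP1/IFP2) fused to PPARg/SRC-1; 24 h dosing; fix 4% formaldehyde, Draq5; Opera imaging 488/635 nm; N/C ratio, gain vs DMSO.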
Sequence of Peroxisome proliferator-activated receptor gamma (Homo sapiens) (P37231 whole entry, looked up, the tested form may be a part): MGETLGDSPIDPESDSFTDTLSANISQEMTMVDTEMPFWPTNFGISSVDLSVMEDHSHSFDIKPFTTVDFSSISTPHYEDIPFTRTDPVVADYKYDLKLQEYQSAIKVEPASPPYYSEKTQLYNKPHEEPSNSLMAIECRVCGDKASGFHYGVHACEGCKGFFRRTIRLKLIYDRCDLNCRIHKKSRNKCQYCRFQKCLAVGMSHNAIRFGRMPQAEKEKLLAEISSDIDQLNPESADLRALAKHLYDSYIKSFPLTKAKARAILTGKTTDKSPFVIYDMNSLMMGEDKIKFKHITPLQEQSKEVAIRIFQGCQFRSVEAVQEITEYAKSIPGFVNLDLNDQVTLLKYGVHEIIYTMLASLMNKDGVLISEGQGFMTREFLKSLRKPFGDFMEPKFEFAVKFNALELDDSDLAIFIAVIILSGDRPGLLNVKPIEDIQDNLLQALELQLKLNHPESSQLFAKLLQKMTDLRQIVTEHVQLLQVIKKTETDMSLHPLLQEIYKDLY
With `Cc1ccc(N)cc1Cl`, the call was inactive.

With `Clc1ccc(C2(Cn3cncn3)CC(Br)CO2)c(Cl)c1` (stereo not drawn), the outcome was inactive.

Turning to `COc1cc(OC)nc(NC(=O)NS(=O)(=O)c2ncccc2C(=O)N(C)C)n1`, the compound was called inactive.

Regarding `Cc1ccccc1C(=O)Nc1cccc(OC(C)C)c1`, the result was inactive.

Consider `CCC(=O)C(CC(C)N(C)C)(c1ccccc1)c1ccccc1` (stereo not drawn), for which the result was inactive.

For the compound `CC(=O)c1cc(C(C)(C)C)cc2c1CCC2(C)C`, the compound was classed as inactive.

Take `CNC`: the call was inactive.

As to `CC(C)(OO)c1ccccc1`, the compound was called inactive.

As for `CCC(C)(C)c1ccc(O)c(C(C)(C)CC)c1`, the result was inactive.

As to `BrCCBr`, the compound was classed as inactive.

As for `O=C(O)C(Cl)(Cl)Cl`, the result was inactive.

Turning to `CC(C)(c1ccc(OCC2CO2)cc1)c1ccc(OCC2CO2)cc1` (stereo not drawn), the compound was classed as inactive.

`CC1(C)Cc2cccc(O)c2O1`: the compound was called inactive.

Turning to `O=C(NCO)NCO`, the result was inactive.

On to `O=c1[nH]c(=O)[nH]c(=O)[nH]1`, for which the call was inactive.

As for `OCC(O)CCl` (stereo not drawn), the compound was classed as inactive.

For `CNC(=O)O/N=C/C(C)(C)S(C)=O` (stereo not drawn), the compound was called inactive.

For `CC(C#N)CCC#N` (stereo not drawn), the outcome was inactive.

Consider `Cc1ccc2ccccc2c1C`, for which the result was inactive.

In the case of `O=C1C2(Cl)C3(Cl)C4(Cl)C(Cl)(Cl)C5(Cl)C3(Cl)C1(Cl)C5(Cl)C24Cl` (stereo not drawn), the outcome was inactive.

In the case of `CC(C)(C)c1cc(O)ccc1O`, the call was inactive.

Consider `CCCCCCCCSC(=O)Oc1cc(Cl)nnc1-c1ccccc1`, for which the compound was classed as inactive.

For `CCC1(c2ccc(N)cc2)CCC(=O)NC1=O` (stereo not drawn), the result was inactive.

As for `COc1ccc(C=O)cc1OC`, the call was inactive.

With `O=C1C(Cl)=C(Cl)C(=O)c2ccccc21`, the AC50 is 11.8 µM (active).

Consider `CN(C)N=O`, for which the outcome was inactive.

With `CC(C)c1cccc(C(C)C)c1O`, the outcome was inactive.

For `[O-][Cl+2]([O-])O`, the outcome was inactive.
